Data from PubChem BioAssay (NCI).
Compounds without any hit were thinned out: in the full panel of roughly 79,000, 15% have a hit. A number with no mark means an inactive call. Active and inactive are the calls of the source. No stated cut-off is given here; in the data, active means growth inhibition above about 70%; inactive means the rest.

Experiments:
[1] = NCI Yeast Anticancer Drug Screen. Data for the rad50 strain (AID 155);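 further: 0% = growth of vehicle-only cultures of the same strain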; conditions: S. cerevisiae rad50 strain growth inhibition, active compounds read high
In short: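 Relative growth inhibition (compound vs vehicle) was measured in yeast with a defined repair-gene alteration.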

[2] = NCI Yeast Anticancer Drug Screen. Data for the mec2-1 strain (AID 157); conditions: S. cerevisiae mec2-1 strain, active compounds read high
In short: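 Strain: mec2-1 (DNA repair/cell cycle alteration). Compound exposure, then growth measured; inhibition expressed relative to vehicle.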

[3] = NCI Yeast Anticancer Drug Screen. Data for the sgs1 mgt1 strain (AID 161);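 further: 0% = growth of cultures given vehicle only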; conditions: S. cerevisiae sgs1 mgt1 strain, active compounds read high
In short: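 Inhibition of yeast growth, normalised to vehicle-treated controls, is reported for a strain bearing genetic alterations in DNA damage repair.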

[4] = NCI Yeast Anticancer Drug Screen. Data for the cln2 rad14 strain (AID 165);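 further: 0% = growth equal to vehicle treated cultures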; conditions: S. cerevisiae cln2 rad14 strain, active compounds read high
In short: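 Compounds are applied to the cln2 rad14 yeast strain, and growth is then compared with that of vehicle-treated cultures to give inhibition.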

[5] = NCI Yeast Anticancer Drug Screen. Data for the bub3 strain (AID 167); conditions: S. cerevisiae bub3 mutant strain, active compounds read high
In short: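 Screening used yeast with an engineered genetic alteration affecting cell cycle control. Compound-exposed cultures were compared with vehicle cultures, and reduced growth was taken as inhibition.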

[6] = NCI Yeast Anticancer Drug Screen. Data for the mlh1 rad18 strain (AID 175); conditions: S. cerevisiae mlh1 rad18 strain growth inhibition, active compounds read high
In short: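 Read-out is yeast growth inhibition, calculated against vehicle-only controls. The compound was applied to a strain engineered with DNA damage repair alterations.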

[7] = at 5.0 µM (retest, dose inferred, filed as 0.5)
[8] = at 50.0 µM (retest, dose inferred, filed as 5.0)

Structure (SMILES) | growth inhibition [1, 7] | growth inhibition [1, 8] | growth inhibition ([1]; at 50.0 µM) | growth inhibition [2, 7] | growth inhibition [2, 8] | growth inhibition ([2]; at 50.0 µM) | growth inhibition [3, 7] | growth inhibition [3, 8] | growth inhibition ([3]; at 50.0 µM) | growth inhibition [4, 7] | growth inhibition [4, 8] | growth inhibition ([4]; at 50.0 µM) | growth inhibition [5, 7] | growth inhibition [5, 8] | growth inhibition ([5]; at 50.0 µM) | growth inhibition [6, 7] | growth inhibition [6, 8] | growth inhibition ([6]; at 50.0 µM)
O=C1/C(=C/N2CCN(c3ccccc3)CC2)Cc2c(Cl)cccc21 | 13% | -2% | 77.3% (active) | 7% | 91% (active) | 98.2% (active) | 7% | 4% | 64.3% | 64% | 35% | 93.8% (active) | -9% | 33% | 94.3% (active) | 6% | 41% | 98.2% (active)
CCC(C)(C)c1ccc(OCCO)c([N+](=O)[O-])c1 | 10% | 70% (active) | 77.3% (active) | 8% | 71% (active) | 0.1% | 15% | 92% (active) | 74% (active) | 13% | 64% | 25.9% | 19% | 88% (active) | 72.4% (active) | 29% | 90% (active) | 56.9%
OC(CC(CC(O)(C(F)(F)Cl)C(F)(F)Cl)=NNc1ccccc1)(C(F)(F)Cl)C(F)(F)Cl | 87% (active) | 99% (active) | 99% (active) | 91% (active) | 99% (active) | 99.2% (active) | 79% (active) | 98% (active) | 99.3% (active) | 83% (active) | 99% (active) | 99.2% (active) | 52% | 99% (active) | 99% (active) | 93% (active) | 99% (active) | 99% (active)
O=[N+]([O-])c1ccc(NNS(=O)(=O)c2ccccc2)c([N+](=O)[O-])c1 | 3% | -7% | 5.85% | -13% | -4% | 16.3% | -3% | 13% | 10.3% | -33% | -17% | -18.2% | 4% | 13% | -2% | 0% | 16% | 13.8%
CC(C)c1ccc2c(c1)CC[C@@H]1[C@](C)(CO)CCC[C@]21C | 4% | 94% (active) | 34.8% | 4% | 94% (active) | 89.8% (active) | 0% | 99% (active) | 43.2% | 2% | 96% (active) | 68.2% | -3% | 95% (active) | 89.1% (active) | -16% | 95% (active) | 97.3% (active)
Nc1ncnc2nc[nH]c12.[Ag] | 98% (active) | 99% (active) | 99.3% (active) | 99% (active) | 100% (active) | 99.7% (active) | 97% (active) | 99% (active) | 99.7% (active) | 99% (active) | 99% (active) | 98.5% (active) | 99% (active) | 99% (active) | 99.5% (active) | 97% (active) | 99% (active) | 99.7% (active)
C=C(CN(C)C)C(=O)c1ccccc1Cl | -10% | 90% (active) | 90.8% (active) | -15% | 80% (active) | 92.7% (active) | 15% | 95% (active) | 92.5% (active) | -10% | 25% | 7.9% | -14% | 96% (active) | 70.6% (active) | 46% | 98% (active) | 98.1% (active)
Clc1ccc(CN2COc3c(ccc4ccccc34)C2)cc1 | 10% | 78% (active) | 88.8% (active) | 3% | 43% | 59.8% | 13% | 97% (active) | 83.2% (active) | 0% | 85% (active) | 61.1% | -4% | 96% (active) | 89.9% (active) | 1% | 96% (active) | 59%
O=C1c2cc([N+](=O)[O-])ccc2-c2cc([N+](=O)[O-])ccc21 | 44% | 32% | 91.2% (active) | 39% | 39% | 92.8% (active) | 73% (active) | 97% (active) | 93.3% (active) | 46% | 99% (active) | 68% | 80% (active) | 97% (active) | 91.2% (active) | 21% | 34% | 74.5% (active)
Cc1cc(Cl)ccc1C(=O)c1ccc2ccccc2c1C(=O)O | 8% | 44% | 84% (active) | -15% | 49% | 82.5% (active) | 3% | 54% | 78% (active) | -7% | 65% | 83.5% (active) | -24% | 87% (active) | 82.4% (active) | -36% | 52% | 78.8% (active)
CN(C)c1ccc(C(=O)C2CCCC(C)(C)C2)cc1 (configuration not stated) | 22% | 65% | 90.7% (active) | 24% | 78% (active) | 93.5% (active) | 13% | 77% (active) | 91.5% (active) | 7% | 27% | 88.3% (active) | 57% | 47% | 86.9% (active) | 24% | 68% | 94.8% (active)
COc1ccc(C2CC(=O)CC(=O)C2)cc1 | -6% | -23% | 65.2% | 5% | -8% | 10.1% | -7% | 2% | 32.5% | -64% | -20% | -3.35% | -25% | -15% | 16% | -12% | 0% | 55.5%
CCN(CC)CCOc1ccc(C(=C2CCCCC2)c2ccc(OCCN(CC)CC)cc2)cc1 | 34% | 34% | 84.8% (active) | 31% | 31% | 41% | 31% | 31% | 89.1% (active) | 31% | 31% | 77% (active) | 31% | 31% | 76.8% (active) | 28% | 28% | 78.5% (active)
COC(=O)C(=O)/C=C(/O)c1ccc(OC)cc1 | -16% | -1% | -2.15% | -28% | -9% | -28.3% | -7% | 5% | 43% | -12% | 18% | 4.15% | -4% | 24% | 9.85% | -34% | 38% | -26.5%
COc1cc([C@@H]2c3cc4c(cc3[C@@H](OC3OC5CO[C@@H](c6cccs6)OC5C(O)C3O)[C@H]3COC(=O)[C@H]23)OCO4)cc(OC)c1O (some centres not stated) | 74% (active) | 96% (active) | 86.6% (active) | 5% | 92% (active) | 74.8% (active) | 6% | 77% (active) | 63.7% | -3% | 79% (active) | 47.6% | -2% | 74% (active) | 49.8% | 5% | 86% (active) | 64.7%
CC(C)(C)Oc1ccc(CC(NC(=O)OCC2c3ccccc3-c3ccccc32)C(=O)O)cc1 (configuration not stated) | 9% | 95% (active) | 90.6% (active) | -11% | 97% (active) | 93.2% (active) | -9% | 98% (active) | 90.5% (active) | 33% | 96% (active) | 91.7% (active) | -7% | 97% (active) | 89.2% (active) | -3% | 96% (active) | 90.3% (active)
Cc1cc(C)c(CCCC(=O)c2c(C)cc(C)cc2C)c(C)c1 | -7% | 28% | 9.85% | -4% | 1% | -1.6% | -7% | 23% | 9.85% | 1% | -10% | 29.1% | 1% | 6% | 15.6% | -3% | -12% | 9.75%
N#CC(c1c(Cl)cccc1N1CCCCC1)N1CCCCC1 (configuration not stated) | 31% | 75% (active) | 86.9% (active) | 34% | 78% (active) | 87.4% (active) | 41% | 85% (active) | 87.6% (active) | 30% | 61% | 80.4% (active) | 37% | 92% (active) | 91.2% (active) | 46% | 84% (active) | 87.7% (active)
CNC(=O)N(C1=NCC(C)S1)c1ccc(C)c(C)c1 (configuration not stated) | -13% | 97% (active) | 63.9% | -21% | 98% (active) | 74.9% (active) | -36% | 95% (active) | 71.8% (active) | -17% | 76% (active) | 57.2% | -22% | 98% (active) | 79.2% (active) | -17% | 89% (active) | 69%
